# Measured values as given in the supplement of paper PMC10681739.
# Tests used:
# RUNX1 [1] = target: RUNX1 (UniProt Q01196); assay: RUNX1 binding intensity (PBM fluorescence), RUNX1 alone (arbitrary fluorescence units); higher = stronger binding; conditions: RUNX1 concentration 2 nM; ETS1 concentration 0 nM
# Experimental: (§1)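 Cooperative gcPBM on 36-bp genomic probes with neighbouring ETS1 and RUNX1 sites. Recombinant human RUNX1 (2 nM) was incubated alone or with ETS1 (25 nM) and detected with anti-RUNX1 antibody plus Alexa488 secondary. Values are medians over 4 replicate spots; the RUNX1+ETS1 data were normalised to the RUNX1-only data. The probes sit in constant array flanks that are not printed.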
# ETS1 = target: T1, ETS1 (UniProt P14921); assay: ETS1 binding intensity (PBM fluorescence) in presence of RUNX1, normalised to ETS1-only experiment (arbitrary fluorescence units); higher = stronger binding; conditions: ETS1 concentration 1 nM; RUNX1 concentration 25 nM
# T1 sequence: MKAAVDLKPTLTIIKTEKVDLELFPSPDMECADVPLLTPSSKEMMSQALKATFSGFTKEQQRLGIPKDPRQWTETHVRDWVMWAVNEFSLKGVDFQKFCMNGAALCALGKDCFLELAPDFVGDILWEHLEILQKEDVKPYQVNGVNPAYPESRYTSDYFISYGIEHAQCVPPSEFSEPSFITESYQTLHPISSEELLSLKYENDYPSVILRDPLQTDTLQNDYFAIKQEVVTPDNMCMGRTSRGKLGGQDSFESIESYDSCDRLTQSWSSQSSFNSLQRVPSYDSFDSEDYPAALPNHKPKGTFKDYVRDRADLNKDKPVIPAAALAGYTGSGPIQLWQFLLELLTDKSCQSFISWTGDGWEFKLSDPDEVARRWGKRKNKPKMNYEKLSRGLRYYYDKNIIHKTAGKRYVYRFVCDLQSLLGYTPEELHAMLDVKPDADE
# RUNX1 [2] = target: RUNX1 (UniProt Q01196); assay: RUNX1 binding intensity (PBM fluorescence) in presence of ETS1, normalised to RUNX1-only experiment (arbitrary fluorescence units); higher = stronger binding; conditions: RUNX1 concentration 2 nM; ETS1 concentration 25 nM
# Experimental: as §1
# 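Wherever RUNX1 binding intensity (PBM fluorescence) in presence of ETS1, normalised to RUNX1-only experiment is given: Full-length recombinant human ETS1 or RUNX1 bound to double-stranded 36-bp genomic probes on microarrays, detected by protein-specific primary antibody and Alexa488 secondary, spot fluorescence as median of four replicate spots.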
# 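Wherever RUNX1 binding intensity (PBM fluorescence), RUNX1 alone is given: Full-length recombinant human RUNX1 bound to double-stranded 36-bp genomic probes on a high-density microarray, scored as Alexa488 fluorescence per spot via anti-RUNX1 antibody, median of four replicate spots.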
# Sequence of RUNX1 (Q01196 whole entry): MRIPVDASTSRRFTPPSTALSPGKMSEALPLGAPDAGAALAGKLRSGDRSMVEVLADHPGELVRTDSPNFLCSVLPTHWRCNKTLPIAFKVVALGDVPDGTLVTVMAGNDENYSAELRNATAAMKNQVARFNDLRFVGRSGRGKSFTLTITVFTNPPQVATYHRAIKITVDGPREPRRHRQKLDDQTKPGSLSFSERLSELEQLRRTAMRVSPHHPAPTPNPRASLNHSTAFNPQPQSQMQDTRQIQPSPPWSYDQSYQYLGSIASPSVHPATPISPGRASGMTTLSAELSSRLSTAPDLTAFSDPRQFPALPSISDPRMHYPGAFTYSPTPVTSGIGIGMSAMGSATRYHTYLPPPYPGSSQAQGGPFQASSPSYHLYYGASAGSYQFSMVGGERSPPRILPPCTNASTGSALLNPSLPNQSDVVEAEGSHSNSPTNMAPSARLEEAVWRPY
sequence,measurement,setting,value
AGGTGTACTTTCCGGGTGCAGACCGCGAATGGATCG,RUNX1 binding intensity,RUNX1 [1],743
same,ETS1 binding intensity,ETS1,534
same,RUNX1 binding intensity,RUNX1 [2],1120
TGTGATAAGGATGTTCGTGTGCCTTGTGGTCAGGTG,RUNX1 binding intensity,RUNX1 [1],889
same,ETS1 binding intensity,ETS1,1710
same,RUNX1 binding intensity,RUNX1 [2],905
CACCTCACAGCCCGGATACAAACCGCCTACCCGCCC,RUNX1 binding intensity,RUNX1 [1],1300
same,ETS1 binding intensity,ETS1,980
same,RUNX1 binding intensity,RUNX1 [2],1230
GGGGCTCCGCAGGAAGTAGGGCTCCCACAACTTTGC,RUNX1 binding intensity,RUNX1 [1],664
same,ETS1 binding intensity,ETS1,2310
same,RUNX1 binding intensity,RUNX1 [2],1040
TAGGCTGAAGACTTCCGCCCCGCAGAGGACTTGCCT,RUNX1 binding intensity,RUNX1 [1],839
same,ETS1 binding intensity,ETS1,974
same,RUNX1 binding intensity,RUNX1 [2],1170
CTACAGGAAGTTCGAACTGGGCGGAGCCCACCGCAG,RUNX1 binding intensity,RUNX1 [1],658
same,ETS1 binding intensity,ETS1,1950
same,RUNX1 binding intensity,RUNX1 [2],1120
CGGGGATGGGATTTCCGGTGGTTTTTCTTCACTTTC,RUNX1 binding intensity,RUNX1 [1],851
same,ETS1 binding intensity,ETS1,4760
same,RUNX1 binding intensity,RUNX1 [2],3240
GCCCAGTTCTCGCATCCGGTCTGCGGCGCGCTCGGG,RUNX1 binding intensity,RUNX1 [1],828
same,ETS1 binding intensity,ETS1,5020
same,RUNX1 binding intensity,RUNX1 [2],1840
TACGTCACTTCCGGGCCGCCGTCCTGCGGGCAAGGG,RUNX1 binding intensity,RUNX1 [1],799
same,ETS1 binding intensity,ETS1,3920
same,RUNX1 binding intensity,RUNX1 [2],2270
TCCTTAATGGTTCCGGCGGCAGGGACCGCAGCGACG,RUNX1 binding intensity,RUNX1 [1],824
same,ETS1 binding intensity,ETS1,526
same,RUNX1 binding intensity,RUNX1 [2],914
TGCCGCGGATACCCAGCCAGCGGCAGTGCGGTTAAC,RUNX1 binding intensity,RUNX1 [1],1140
same,ETS1 binding intensity,ETS1,955
same,RUNX1 binding intensity,RUNX1 [2],1210
GGGGTCAGGAAATGGGTGTGCCGCGGGTAAGGCGCT,RUNX1 binding intensity,RUNX1 [1],733
same,ETS1 binding intensity,ETS1,921
same,RUNX1 binding intensity,RUNX1 [2],984
GTGCCGGCGGCCGGATGTGGGCGGGGCCACGGGGAG,RUNX1 binding intensity,RUNX1 [1],753
same,ETS1 binding intensity,ETS1,16200
same,RUNX1 binding intensity,RUNX1 [2],4170
CAGGCAGGATGTTGACTCAGCTGCCAAGTGGTTTTG,RUNX1 binding intensity,RUNX1 [1],719
same,ETS1 binding intensity,ETS1,1760
same,RUNX1 binding intensity,RUNX1 [2],1020
GCGGGAAAAGGGAAGTTTGCGGGAGGTCAAATCCAC,RUNX1 binding intensity,RUNX1 [1],867
same,ETS1 binding intensity,ETS1,550
same,RUNX1 binding intensity,RUNX1 [2],968
